In all, about 9,900 sequences were measured (“r (bound/input frequency ratio)”: median about 0.7, highest 2% from about 6.5 on). The full list was thinned out, with the highest values kept by preference.
B1: ENSMUSG00000061578.1085|Ksr2|91:95 (ssRNA)
RNA: GGGAGUUCUACAGUCCGACGAUCGCUUCGAUAUCCGCAUGCUAGAUUCUAUCCAGUGGCCAGCAAUACCCAAAAGCAGCCAACCAUGAAAAUAGAGGUUUGUAAUGUACAGAAGGCUGGGGGAGCUUUCAGGGCACACGCCAGUUAUGUACAGAUGUGAAGCUGAGGUCUGAAGGAAAUGGAGGAAGUAGGAAGAUCAGACUGGUUGAAUUAGAAGUCUGUCACUCUAGGUGCUAAGUGACCUUGGACCCAGUCAGUUCUUGGAUUUCUGUUGUAGCCCAGGCUAGCCUCGAACCCUUGAUCCCUCUUGCGGUCGCACUAGUGUGGAAUUCUCGGGUGUCAAGG
B2: ENSMUSG00000058297.28|Spock2 (ssRNA)
RNA: GGGAGUUCUACAGUCCGACGAUCGCUUCGAUAUCCGCAUGCUACCUGGACAACAGCAGGCAACUUAGCAAAUGGAUCCGGAAGUCAGUGCGGAGGACCCUGGCUCCAGUGGGGGAGGACUGGGGAGUGUGGCUUGUGUGUAUGUGUGAUAUGAGAUGUGUGUGUAUGAUGUGAGAUGUGAGUGUGUGAUGUGAGAUGUGUGUAUGUGAGAUGUGUGUGUGUGUGUGUGUGUGUGUGAUGUGAGUCACCCAAAGGUCCCUAUGUUAUUGAUUUUCAAAUGCACACUUUCACACACAAGGAUACACUCUUGCGGUCGCACUAGUGUGGAAUUCUCGGGUGUCAAGG
B3: ENSMUSG00000058297.29|Spock2 (ssRNA)
RNA: GGGAGUUCUACAGUCCGACGAUCGCUUCGAUAUCCGCAUGCUACAACAGCAGGCAACUUAGCAAAUGGAUCCGGAAGUCAGUGCGGAGGACCCUGGCUCCAGUGGGGGAGGACUGGGGAGUGUGGCUUGUGUGUAUGUGUGAUAUGAGAUGUGUGUGUAUGAUGUGAGAUGUGAGUGUGUGAUGUGAGAUGUGUGUAUGUGAGAUGUGUGUGUGUGUGUGUGUGUGUGUGAUGUGAGUCACCCAAAGGUCCCUAUGUUAUUGAUUUUCAAAUGCACACUUUCACACACAAGGAUACACUAACACUCUUGCGGUCGCACUAGUGUGGAAUUCUCGGGUGUCAAGG
B4: ENSMUSG00000058297.28|Spock2|83:87;91:104;113:124;138:144;153:162;168:193 (ssRNA)
RNA: GGGAGUUCUACAGUCCGACGAUCGCUUCGAUAUCCGCAUGCUACCUGGACAACAGCAGGCAACUUAGCAAAUGGAUCCGGAAGUCAGUGCGGAGGACCCUGGCUCCAGUGGGGGAGGACUGGGGACACACGCUACACACAUACACACAUAUGAGAACACACACAUACAUGUGAGAUGUGACACACACAUGUGAGAACACACAUACUGAGAACACACACACACACACACACACACACAUGUGAGUCACCCAAAGGUCCCUAUGUUAUUGAUUUUCAAAUGCACACUUUCACACACAAGGAUACACUCUUGCGGUCGCACUAGUGUGGAAUUCUCGGGUGUCAAGG
B5: ENSMUSG00000058297.27|Spock2 (ssRNA)
RNA: GGGAGUUCUACAGUCCGACGAUCGCUUCGAUAUCCGCAUGCUAAAGAGACCUGGACAACAGCAGGCAACUUAGCAAAUGGAUCCGGAAGUCAGUGCGGAGGACCCUGGCUCCAGUGGGGGAGGACUGGGGAGUGUGGCUUGUGUGUAUGUGUGAUAUGAGAUGUGUGUGUAUGAUGUGAGAUGUGAGUGUGUGAUGUGAGAUGUGUGUAUGUGAGAUGUGUGUGUGUGUGUGUGUGUGUGUGAUGUGAGUCACCCAAAGGUCCCUAUGUUAUUGAUUUUCAAAUGCACACUUUCACACACAAGCUCUUGCGGUCGCACUAGUGUGGAAUUCUCGGGUGUCAAGG
B6: ENSMUSG00000031028.414|Tub|94:98;228:232;234:246;252:260 (ssRNA)
RNA: GGGAGUUCUACAGUCCGACGAUCGCUUCGAUAUCCGCAUGCUAUUCUUUUUGGUCCUUGGCUGGGUAGCAAAUUGGUGAGAAGAGCAGCCUAGUCUGUAAGAGUGCAGGGCAGCUGGAACCUUAGGCAGCUCCUCUCAUACCUACCGGCUCCACACCCUAACACUCUCCACCCUCUGCUCCAAACCAGUUCUUCUGCAGAGUGGUGAUGUUAGCUUCCCCAGCUCCUCUCCAAGUCUAGCUUUUUCUGUCCUUCUGGCUCCAAGGUGCUCACACACACACACACACACACUGUCACACACACACUCUUGCGGUCGCACUAGUGUGGAAUUCUCGGGUGUCAAGG
B7: ENSMUSG00000031028.183|Tub (ssRNA)
RNA: GGGAGUUCUACAGUCCGACGAUCGCUUCGAUAUCCGCAUGCUAAGGGCACAUGUCUCUUGGUUACCUCACUGGUUAAUGGCAGAGUUGAGAACCUCAAAUUCUUUUGUUCCUACUGUUGCCCAGAAACUAGACUCUCUGACCUGCUAGGGUCUAUUCUGCAUGUCCUUUCUCUUCCCAGUUCCAGAGAUGAAACCCCUCCGAGUUAAUGUAUAAGGUUGGAAACCUUUCAGUAGGGAAUCAGGCAGUUCCCUGUUGAAAGUUGUCUGAGUUUUUGCACACCAUUCUGAUCUGAUGUGGCCUGUCUCUUGCGGUCGCACUAGUGUGGAAUUCUCGGGUGUCAAGG
B8: ENSMUSG00000028439.343|Fam219a (ssRNA)
RNA: GGGAGUUCUACAGUCCGACGAUCGCUUCGAUAUCCGCAUGCUACCAGUUCGCAUCCCCACCACUCAUCAUCUGGGCCCCAACGCUAGAACUCCCCCCACCGCAUCCCCACUGGGCUCUUUGACUCACCCUUCUAGAACAUGGGUGCCUCCUCUCUUUAGACUGCUGCCUUUGCCUCUGACUUCCUGUGGGAUUGAGAGCCAAGGGCCAGUGCCCUUGUGAGCGCACUAGUUCCGAAGCAGGCAAGGGCAUUAGGUGGUAUAUACAUAGCGGGUAGGGGUAGGAAGCUGGCAGCCUGCAGCUUCCUCUUGCGGUCGCACUAGUGUGGAAUUCUCGGGUGUCAAGG

Molecular target: TDP-43 (Homo sapiens, UniProt Q13148 1-414)
Experiment: RNA Bind-n-Seq with designed 260-mer pool; 25 mM Tris-HCl, 150 mM KCl, 3 mM MgCl2, BSA (printed 500 mg/mL), 20 units/mL SUPERase IN; pH not stated; 500 nM RNA pool, 1 h, 4 C; TDP-43 5, 50, 500 nM; high values mean tight binding
Conditions: protein: recombinant; tags: SBP (GST cleaved off with PreScission; pGEX-GST-SBP)
Method in brief: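 Streptavidin beads captured recombinant SBP-tagged TDP-43 at 5, 50 or 500 nM, and the beads were incubated for 1 h at 4 °C with 500 nM of an in vitro-transcribed pool of 260-nt 3′ UTR oligos in 25 mM Tris-HCl, 150 mM KCl, 3 mM MgCl2, BSA and SUPERase IN. After washing, bound RNA was eluted with biotin, reverse transcribed, PCR-amplified and sequenced. Binding is reported as R, the mapped-read-normalized abundance of each oligo in the bound sample divided by its abundance in the input. Two independent protein batches served as duplicates.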

Sequence of TDP-43 (Q13148 whole entry): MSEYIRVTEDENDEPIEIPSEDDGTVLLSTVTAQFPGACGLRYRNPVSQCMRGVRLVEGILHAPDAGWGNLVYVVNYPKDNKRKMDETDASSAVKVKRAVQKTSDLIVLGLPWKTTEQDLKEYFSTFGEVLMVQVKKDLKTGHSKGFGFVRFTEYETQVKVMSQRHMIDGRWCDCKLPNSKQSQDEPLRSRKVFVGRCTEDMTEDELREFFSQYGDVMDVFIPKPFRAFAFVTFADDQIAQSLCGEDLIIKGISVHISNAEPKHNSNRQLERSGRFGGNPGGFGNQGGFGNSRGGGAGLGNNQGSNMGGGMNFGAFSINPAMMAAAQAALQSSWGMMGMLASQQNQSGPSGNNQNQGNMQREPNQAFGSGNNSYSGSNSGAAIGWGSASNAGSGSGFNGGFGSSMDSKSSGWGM

| Binder | binding signal |
| --- | --- |
| B1 | 0.868 R (bound/input frequency ratio) |
| B2 | 6.8 R (bound/input frequency ratio) |
| B3 | 6.82 R (bound/input frequency ratio) |
| B4 | 3.52 R (bound/input frequency ratio) |
| B5 | 6.12 R (bound/input frequency ratio) |
| B6 | 2.86 R (bound/input frequency ratio) |
| B7 | 0.952 R (bound/input frequency ratio) |
| B8 | 0.735 R (bound/input frequency ratio) |

— PMC12864922, “TDP-43 directly inhibits mRNA accumulation in neurites through modulation of mRNA stability”
